Results taken from PubChem BioAssay (Tox21).
Records with an inconclusive call do not appear. Calls of active or inactive are those of the source. Unless noted, the call rests on the fitted dose curve; in most records, active means well fitted curve in the direction sought with a large enough effect in the repeat runs; inconclusive means weak or mixed curves; inactive means no such curve, though single readings can be large; an effect the other way counts as inactive or inconclusive.

Legend:
[1] = qHTS assay to identify small molecule antagonists of the thyroid receptor (TR) signaling pathway - cell viability counter screen (AID 743064); further: nearly all actives have a fitted effect of over 50% in size
Method in brief: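 Same-well viability check: GH3.TRE-Luc cells stimulated with 1 nM T3 alongside test compound for 23.5 h, followed by CellTiter-Fluor fluorescence.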

[2] = qHTS assay to identify small molecule antagonists of the thyroid receptor (TR) signaling pathway (AID 743065); further: series mostly up to about 70 µM; nearly all actives have a fitted effect of over 55% in size
Method in brief: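 GH3.TRE-Luc rat pituitary cells (two TREs driving luciferase) were dosed with compound, then stimulated with 1 nM T3 (final) for 23.5 h at 37 C. ONE-Glo luminescence was the read-out, with CellTiter-Fluor fluorescence as the cytotoxicity counter-screen.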

[3] = system: thyroid hormone receptor (rat, GH3 cells); experiment: qHTS assay to identify small molecule agonists of the thyroid receptor (TR) signaling pathway (AID 743066; calls by dose curve)
[4] = qHTS assay to identify small molecule antagonists of the estrogen receptor alpha (ER-alpha) signaling pathway - cell viability counter screen (AID 743074; calls by dose curve;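 further: HEK293 cells carrying ER-alpha-UAS-bla reporter stimulated with 17beta-estradiol; nearly all actives have a fitted effect of over 45% in size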)
[5] = qHTS assay to identify small molecule antagonists of the estrogen receptor alpha (ER-alpha) signaling pathway using the BG1 cell line - cell viability counter screen (AID 743081);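 further: compound given together with 17beta-estradiol as the ER stimulus; series mostly up to about 70 µM; nearly all actives have a fitted effect of over 45% in size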
Aromatase (Homo sapiens) = Aromatase (Homo sapiens) (UniProt P11511); experiment: qHTS assay to identify aromatase inhibitors (AID 743083); further: series mostly up to about 70 µM; nearly all actives have a fitted effect of over 55% in size
[6] = qHTS assay to identify aromatase inhibitors - cell viability counter screen (AID 743084);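 further: cells stimulated with testosterone during compound exposure; nearly all actives have a fitted effect of over 55% in size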
[7] = target: Aryl hydrocarbon receptor (Homo sapiens) (UniProt P35869); experiment: qHTS assay to identify small molecule that activate the aryl hydrocarbon receptor (AhR) signaling pathway (AID 743085); further: nearly all actives have a fitted effect of over 15% in size; further: potency means the concentration at half of the fitted maximal effect;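 on activation: HG2L7.5c1 human HepG2 liver cells with stably integrated DRE-driven firefly reporter; series mostly up to about 70 µM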
Method in brief: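 Reporter assay in engineered HepG2 line HG2L7.5c1, whose plasmid carries twenty dioxin responsive elements upstream of firefly luciferase. Treatment lasted 24 h at 37C; ONE-Glo luminescence gauged induction.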

[8] = qHTS assay to identify small molecule that activate the aryl hydrocarbon receptor (AhR) signaling pathway - cell viability counter screen (AID 743086);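 further: HepG2 liver cells carrying the AhR DRE luciferase reporter; series mostly up to about 70 µM; nearly all actives have a fitted effect of over 45% in size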
Method in brief: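 HepG2-AhR-luc (HG2L7.5c1) cells, 4000/well, treated 24 h at 37 C with compound; viability measured as CellTiter-Fluor fluorescence after 30 min in the same wells as the luciferase read.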

[9] = target: Peroxisome proliferator-activated receptor gamma (Homo sapiens) (UniProt P37231); experiment: qHTS assay to identify small molecule agonists of the peroxisome proliferator-activated receptor gamma (PPARg) signaling pathway (AID 743094; active means well fitted activation curve with a large enough effect in the signal ratio in the repeat runs, not every such curve was filed as active; the % refers to the signal ratio)
Method in brief: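 Following 5 h plating at 37C, PPARg-bla HEK293H cells receive compound or DMSO for 17 h; fluorescence intensity is recorded after LiveBLAzer B/G loading for 1 h at room temperature.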

[10] = target: Peroxisome proliferator-activated receptor gamma (Homo sapiens) (UniProt P37231); experiment: qHTS assay to identify small molecule antagonists of the peroxisome proliferator-activated receptor gamma (PPARg) signaling pathway (AID 743191; calls by dose curve; further: series mostly up to about 63 µM; nearly all actives have a fitted effect of over 30% in size)
Method in brief: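 GeneBLAzer PPARg UAS-bla HEK293H cells, 5 h post-plating, exposed to compounds 17 h at 37C. LiveBLAzer B/G FRET substrate added for 1 h at room temperature; beta-lactamase reporter read by fluorescence intensity.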

[11] = qHTS assay to identify small molecule antagonists of the peroxisome proliferator-activated receptor gamma (PPARg) signaling pathway - cell viability counter screen (AID 743194); further: nearly all actives have a fitted effect of over 55% in size
Method in brief: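 Cytotoxicity counter screen in PPARg-bla HEK293H cells, same wells as reporter assay. Compounds plus 50 nM rosiglitazone (final) for 17 h at 37 C, then viability read by CellTiter-Glo luminescence.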

[12] = qHTS assay for small molecule agonists of the antioxidant response element (ARE) signaling pathway (AID 743202; active means well fitted activation curve with a large enough effect in the signal ratio in the repeat runs, not every such curve was filed as active; the % refers to the signal ratio)
Method in brief: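 ARE-bla HepG2 cells (beta-lactamase reporter under the antioxidant response element), plated 5 hours, then exposed to compounds 16 hours at 37 C. LiveBLAzer B/G FRET substrate added for 2 hours at room temperature; fluorescence intensity read.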

[13] = qHTS assay for small molecule agonists of the antioxidant response element (ARE) signaling pathway - cell viability counter screen (AID 743203; calls by dose curve; further: nearly all actives have a fitted effect of over 55% in size)
Method in brief: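 Compounds in DMSO were pinned onto ARE-bla HepG2 cells plated 5 hrs earlier at 2,000 cells/well. Sixteen hours later at 37C/5% CO2, CellTiter-Glo was added and luminescence measured after 30 min at room temperature.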

[14] = qHTS assay for small molecule activators of the heat shock response signaling pathway - cell viability counter screen (AID 743209); further: nearly all actives have a fitted effect of over 50% in size
Method in brief: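 Counter screen for cytotoxicity in HeLa HSE-bla reporter cells. Treatment was 5 h at 37 C; viability was detected by luminescent ATP assay (CellTiter-Glo) in the same wells as the beta-lactamase read.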

[15] = qHTS assay for small molecule activators of the heat shock response signaling pathway (AID 743210; active means well fitted activation curve with a large enough effect in the signal ratio in the repeat runs, with a control signal flat, not every such curve was filed as active; the % refers to the signal ratio; further: series mostly up to about 63 µM)
Method in brief: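 HSE-bla HeLa cells (beta-lactamase reporter under heat shock response elements), plated overnight, then exposed to compounds 5 h at 37 C; LiveBLAzer B/G FRET substrate added, 2.5 h at room temperature, fluorescence intensity read.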

[16] = target: Estrogen receptor (Homo sapiens) (UniProt P03372); experiment: qHTS assay to identify small molecule agonists of the estrogen receptor alpha (ER-alpha) signaling pathway (AID 743075; calls by dose curve;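 further: HEK293 GripTite cells with ER-alpha and UAS-driven beta-lactamase reporter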)
[17] = target: Estrogen receptor (Homo sapiens) (UniProt P03372); experiment: qHTS assay to identify small molecule agonists of the estrogen receptor alpha (ER-alpha) signaling pathway using the BG1 cell line (AID 743079); further: potency means the concentration at half of the fitted maximal effect; nearly all actives have a fitted effect of over 20% in size

Measured: Potency

Aromatase (Homo sapiens), sequence (P11511 whole entry, looked up): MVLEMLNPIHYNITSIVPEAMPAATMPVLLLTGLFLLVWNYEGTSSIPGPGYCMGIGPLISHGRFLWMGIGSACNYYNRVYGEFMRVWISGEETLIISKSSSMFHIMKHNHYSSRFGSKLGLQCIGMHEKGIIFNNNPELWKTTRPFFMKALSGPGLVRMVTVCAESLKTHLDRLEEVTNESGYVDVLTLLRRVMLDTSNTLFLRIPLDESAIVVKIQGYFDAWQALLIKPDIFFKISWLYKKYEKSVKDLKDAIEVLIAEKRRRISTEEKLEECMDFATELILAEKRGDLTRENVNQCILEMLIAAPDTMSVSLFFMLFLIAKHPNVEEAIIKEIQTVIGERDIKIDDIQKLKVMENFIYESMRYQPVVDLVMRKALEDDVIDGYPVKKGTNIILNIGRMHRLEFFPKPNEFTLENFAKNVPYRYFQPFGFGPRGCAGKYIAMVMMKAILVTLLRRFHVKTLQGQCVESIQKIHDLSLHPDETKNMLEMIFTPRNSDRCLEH
Estrogen receptor (Homo sapiens), sequence (P03372 whole entry, looked up): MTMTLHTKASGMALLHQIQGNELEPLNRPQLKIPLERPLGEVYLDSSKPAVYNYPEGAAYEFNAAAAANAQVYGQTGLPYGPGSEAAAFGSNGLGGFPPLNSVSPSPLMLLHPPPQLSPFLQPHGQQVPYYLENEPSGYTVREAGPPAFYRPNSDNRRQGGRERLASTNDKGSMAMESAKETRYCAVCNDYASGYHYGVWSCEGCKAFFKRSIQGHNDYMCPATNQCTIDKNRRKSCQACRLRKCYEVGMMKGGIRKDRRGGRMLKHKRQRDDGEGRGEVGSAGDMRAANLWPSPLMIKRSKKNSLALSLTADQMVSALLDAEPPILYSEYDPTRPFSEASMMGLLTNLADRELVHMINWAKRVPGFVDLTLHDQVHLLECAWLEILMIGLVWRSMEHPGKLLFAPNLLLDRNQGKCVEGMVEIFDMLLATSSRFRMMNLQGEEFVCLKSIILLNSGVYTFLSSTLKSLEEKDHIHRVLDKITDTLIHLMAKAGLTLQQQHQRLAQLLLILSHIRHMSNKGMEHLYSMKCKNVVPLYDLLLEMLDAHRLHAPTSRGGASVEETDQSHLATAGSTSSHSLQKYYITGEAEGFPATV
Peroxisome proliferator-activated receptor gamma (Homo sapiens), sequence (P37231 whole entry, looked up): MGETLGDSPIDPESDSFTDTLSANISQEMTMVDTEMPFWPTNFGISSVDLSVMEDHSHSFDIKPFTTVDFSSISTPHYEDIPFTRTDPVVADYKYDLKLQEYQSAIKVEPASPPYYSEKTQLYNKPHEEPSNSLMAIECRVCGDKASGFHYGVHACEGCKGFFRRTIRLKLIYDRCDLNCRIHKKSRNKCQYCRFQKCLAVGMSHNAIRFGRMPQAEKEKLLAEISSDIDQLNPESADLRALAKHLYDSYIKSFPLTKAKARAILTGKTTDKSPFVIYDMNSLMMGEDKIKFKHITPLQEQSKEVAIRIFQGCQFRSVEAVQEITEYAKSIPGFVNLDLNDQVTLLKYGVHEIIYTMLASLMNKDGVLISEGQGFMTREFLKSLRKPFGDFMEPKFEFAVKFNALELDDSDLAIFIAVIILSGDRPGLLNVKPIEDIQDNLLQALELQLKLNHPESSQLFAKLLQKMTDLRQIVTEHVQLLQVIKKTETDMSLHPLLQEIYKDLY
Aryl hydrocarbon receptor (Homo sapiens), sequence (P35869 whole entry, looked up): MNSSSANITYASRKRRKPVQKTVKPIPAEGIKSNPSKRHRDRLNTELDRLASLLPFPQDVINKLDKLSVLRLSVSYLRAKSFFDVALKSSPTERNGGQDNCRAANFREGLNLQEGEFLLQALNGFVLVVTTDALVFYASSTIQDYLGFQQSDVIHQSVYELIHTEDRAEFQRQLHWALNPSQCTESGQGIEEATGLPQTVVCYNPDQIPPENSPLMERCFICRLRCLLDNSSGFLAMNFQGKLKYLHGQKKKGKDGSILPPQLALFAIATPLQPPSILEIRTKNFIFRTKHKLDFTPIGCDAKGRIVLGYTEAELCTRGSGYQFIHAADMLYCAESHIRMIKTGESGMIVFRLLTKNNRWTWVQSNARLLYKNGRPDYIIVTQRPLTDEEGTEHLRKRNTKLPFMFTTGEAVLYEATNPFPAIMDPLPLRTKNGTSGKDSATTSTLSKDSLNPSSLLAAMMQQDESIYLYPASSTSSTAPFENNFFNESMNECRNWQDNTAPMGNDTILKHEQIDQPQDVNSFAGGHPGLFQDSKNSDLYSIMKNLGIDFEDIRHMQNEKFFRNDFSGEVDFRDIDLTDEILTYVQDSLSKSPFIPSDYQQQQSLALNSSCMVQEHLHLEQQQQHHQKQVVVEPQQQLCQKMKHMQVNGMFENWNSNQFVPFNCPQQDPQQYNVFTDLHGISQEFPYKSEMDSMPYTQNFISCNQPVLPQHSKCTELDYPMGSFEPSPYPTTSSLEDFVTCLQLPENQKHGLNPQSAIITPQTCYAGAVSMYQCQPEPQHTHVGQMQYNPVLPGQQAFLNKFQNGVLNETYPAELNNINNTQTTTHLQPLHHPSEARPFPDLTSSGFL

CO[Si](CCCn1c(=O)n(CCC[Si](OC)(OC)OC)c(=O)n(CCC[Si](OC)(OC)OC)c1=O)(OC)OC
not listed: [16] | [17]
inactive: all other assays above

CC(=O)CC(=O)Nc1ccc(C)cc1C
not listed: [9] | [10] | [15] | [16] | [17]
inactive: all other assays above

CCCCSCCCC
not listed: [7] | [16] | [17]
inactive: all other assays above

CCC(=O)CC
not listed: [14] | [16] | [17]
inactive: all other assays above

Cc1ccc(C(C)NC(=O)[C@@H](NC(=O)OC(C)C)C(C)C)cc1 (stereo partly drawn)
not listed: [10] | [14] | [16] | [17]
inactive: all other assays above

C=CCCCCCCCC
not listed: [16] | [17]
inactive: all other assays above

CC(C)[C@H]1CC[C@H](C)C[C@@H]1O
not listed: [10] | [12] | [15] | [16] | [17]
inactive: all other assays above

Cc1cccc(Cl)c1
not listed: [10] | [12] | [16] | [17]
inactive: all other assays above

CC(C)=CCC/C(C)=C/COC=O
not listed: [9] | [16] | [17]
inactive: all other assays above

Cc1ccc2c(c1)C(=O)c1ccccc1C2=O
active: [17] 34.2 µM | [7] 48.4 µM
not listed: [10] | [12]
inactive: all other assays above

O/N=C/C=N/O
not listed: [7] | [16] | [17]
inactive: all other assays above

C=Cc1ccc(C(C)(C)C)cc1
not listed: [10] | [12] | [16] | [17]
inactive: all other assays above

Cc1ccc(C)c([N+](=O)[O-])c1
not listed: [12] | [16] | [17]
inactive: all other assays above

ONc1ccccc1
active: [17] 60.5 µM | [7] 60.5 µM
not listed: [9] | [12] | [15]
inactive: all other assays above

CC(C)=CCC[C@@](C)(O)[C@H]1CC=C(C)CC1
not listed: [9] | [15] | [16] | [17]
inactive: all other assays above

O=NN(CCCl)C(=O)NC1CCCCC1
not listed: [10] | [16] | [17]
inactive: all other assays above

CC(N)CCCC(C)(C)O (stereo not drawn)
not listed: [9] | [13] | [16] | [17]
inactive: all other assays above

CC(C)NCC(O)c1ccc2ccccc2c1 (stereo not drawn)
not listed: [10] | [15] | [16] | [17]
inactive: all other assays above
